Assay results taken from PubChem BioAssay.
Activity calls are given as the source filed them. The rule behind the calls is not given here.

biological target: Pantothenate synthetase (Mycobacterium tuberculosis (strain ATCC 25618 / H37Rv)) (UniProt P9WIL5); experiment: Recombinant Mtb pantothenate synthetase (PanC) inhibitors, coupled enzyme, confirmatory (AID 375); details: coupled enzyme assay; at 10 µM, stronger effect = higher value;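 note: 0% = full reaction with vehicle and 100% = no enzyme background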
Sequence (P9WIL5 whole entry, looked up): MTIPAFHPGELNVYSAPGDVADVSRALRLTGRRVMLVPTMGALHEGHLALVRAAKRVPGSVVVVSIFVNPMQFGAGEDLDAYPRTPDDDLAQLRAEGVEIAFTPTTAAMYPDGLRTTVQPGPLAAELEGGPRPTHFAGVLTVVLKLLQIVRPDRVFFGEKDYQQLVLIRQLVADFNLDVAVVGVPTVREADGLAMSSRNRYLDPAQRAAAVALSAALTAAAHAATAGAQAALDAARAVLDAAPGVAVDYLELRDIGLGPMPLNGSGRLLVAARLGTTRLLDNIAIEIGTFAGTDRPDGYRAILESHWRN

| Structure (SMILES) | inhibition |
| --- | --- |
| COC(=O)CN1C(=O)CC(C)(C)S(=O)c2ccccc21 (stereo not given) | 0% (inactive) |
| Cc1cccc(-n2nnc(C(=O)NCc3ccccc3)c2N)c1 | 0% (inactive) |
| COCCNC(=O)CC(NS(=O)(=O)c1ccc(NC(C)=O)cc1)C(C)C (stereo not given) | 0% (inactive) |
| Cc1cccc(CS(=O)(=O)Cc2ccc(C(=O)NCC3CCCO3)o2)c1 (stereo not given) | 0% (inactive) |
| O=C(COC(=O)c1cncc(Br)c1)NCCC1=CCCCC1 | 0% (inactive) |
| Cc1nnc(SCc2cnc(-c3ccccc3)o2)[nH]c1=O | 0% (inactive) |
| O=C(c1cccs1)N1CCc2ccccc21 | 0% (inactive) |
| Cc1ccc2c(c1)nnn2C1CCN(C(=O)NC23CC4CC(CC(C4)C2)C3)CC1 | 0% (inactive) |
| CCCC(=O)OCCn1c(Br)nc2c1c(=O)[nH]c(=O)n2C | 7% (inactive) |
| CN1CCN(C(=O)c2ccccc2N(Cc2ccccc2)S(C)(=O)=O)CC1 | 0% (inactive) |
| O=c1[nH]c(SCc2ccccc2Cl)nc2c1CCCC2 | 0% (inactive) |
| Cc1ccc(CN2CCN(C(=O)C3CCC3)CC2)cc1 | 3% (inactive) |
| O=C(c1ccco1)N1CCN(C2=NS(=O)(=O)c3ccccc32)CC1 | 0% (inactive) |
| CCOC(=O)N1CCC(NC(=O)CN2C(=O)CCSc3ccccc32)CC1 | 0% (inactive) |
| CCOC(=O)c1[nH]c(C)c(C(=O)NC)c1C | 0% (inactive) |
| CCCCN1C[C@H](O)[C@@H](O)[C@H](O)[C@H]1CO | 0% (inactive) |
| Cc1cc(C)c(-c2cc(C(=O)Nc3c(C)n(C)n(-c4ccccc4)c3=O)[nH]n2)c(O)c1 | 0% (inactive) |
| Cc1ccc2nc(-c3ccc(S(=O)(=O)N4CCOCC4)cc3)cn2c1 | 0% (inactive) |
| C=CCn1c(=O)[nH]c2cc(C(=O)N3CCN(c4cc(C)ccc4C)CC3)ccc2c1=O | 4% (inactive) |
| COc1ccc(CCN2CC(O)=C(c3nc4ccccc4c(=O)[nH]3)C2=N)cc1OC | 0% (inactive) |

| Structure (SMILES) | inhibition |
| --- | --- |
| CCSc1nnc2c(n1)OC=Nc1ccc(Br)cc1-2 | 2% (inactive) |
| COc1cccc(C2C(C(=O)c3ccc(C)o3)=C(O)C(=O)N2CCCN(C)C)c1 (stereo not given) | 0% (inactive) |
| Cc1coc2cc3oc(=O)c4c(c3cc12)CCC4 | 11% (inactive) |
| O=c1oc2ccccc2c(O)c1C=NCc1ccccn1 | 0% (inactive) |
| CCN(CC)S(=O)(=O)c1ccc(S(=O)(=O)N(Cc2ccccn2)Cc2ccco2)cc1 | 11% (inactive) |
| O=C(Nc1cccnc1)c1ccc2c(c1)OCO2 | 0% (inactive) |
| Cc1cc(C)n(-c2nc3sc4c(c3c3nnc(SC(C)C)n23)CC(C)(C)OC4)n1 | 0% (inactive) |
| CC1(C)CC(=O)c2cnc(NC(=O)CSc3nc4ccccc4o3)nc2C1 | 0% (inactive) |
| COc1ccc(-c2ccc(CCC(=O)O)n2NC(=O)c2cccs2)cc1 | 0% (inactive) |
| Cc1cc2ccccc2n1CCNC(=O)C1CC1 | 1% (inactive) |
| NC(=O)c1ccccc1NC(=O)CN1CCOCC1 | 6% (inactive) |
| COCCNC(=O)C(c1ccc(C)o1)N(C(=O)c1snc(C(N)=O)c1N)c1ccc(C)cc1 (stereo not given) | 4% (inactive) |
| O=C(O)CC1=C(O)C(=O)N(c2ccccc2)C1c1ccccc1 (stereo not given) | 0% (inactive) |
| CCOc1ccccc1C1CC(=O)Nc2cc3c(cc21)OCO3 (stereo not given) | 0% (inactive) |
| COc1ccc(Br)cc1CNC(=O)C1CCCN(S(C)(=O)=O)C1 (stereo not given) | 6% (inactive) |
| CCCCc1ccc(NC(=O)c2c(C)noc2C)cc1 | 8% (inactive) |
| Cn1c(=O)c2c(nc(SCCCC#N)n2Cc2c(F)cccc2Cl)n(C)c1=O | 0% (inactive) |
| CCOc1ccc(N(C(C)=O)C2C=CS(=O)(=O)C2)cc1 (stereo not given) | 0% (inactive) |
| Cc1cc(C)nc(NS(=O)(=O)c2ccc(N)cc2)n1 | 0% (inactive) |
| COc1ccc(C(=O)OC(COc2ccccc2)Cn2ccnc2)cc1 (stereo not given) | 0% (inactive) |
